Screening results: PubChem BioAssay, National Center for Advancing Translational Sciences (NCATS)
RE007 growth inh: qHTS Assay for Inhibitors of the HIV-1 protein Vpr; AID 651644, 2012; S. pombe RE007 Vpr strain, BacTiter-Glo ATP luminescence, 24 h; 360,000 tested, 0.21% active; Potency, µM (titrated, usually from 92.2 µM), most hits filed as inhibitors; active = well fitted falling curve with a large enough effect; inconclusive = small, poorly fitted or top-dose-only effect; inactive = no such curve, though single readings can be large or run the other way; note: nearly all actives have a fitted effect of over 50% in size
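Fission yeast strain RE007, carrying one chromosomally integrated HIV-1 vpr copy, was seeded at OD 0.01 in PMG+AL medium with 23 nL pinned compound. After 24 h at 30 °C and 99% humidity, viability was read by BacTiter-Glo luminescence.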
TbPYK inhibitor: qHTS of Trypanosoma Brucei Inhibitors | pyruvate kinase (Trypanosoma brucei), Q57TT1 | Potency, µM (doses to about 76.8 µM), hits mostly inhibitors | 410,000 tested, 0.12% active | AID 624173, 2012 | TbPYK enzyme, Kinase-Glo Plus ATP luminescence, 45 min; note: nearly all actives have a fitted effect of over 50% in size
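T. brucei PYK with substrate was exposed to pin-transferred compounds across a concentration series, then started with 130 uM ADP (final). After 45 min at room temperature, Kinase-Glo Plus luminescence was read, normalized and curve-fitted.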
LmPK inhibitor: qHTS Assay for Inhibitors of Leishmania Mexicana Pyruvate Kinase (LmPK); purified LmPK, Kinase-Glo ATP luminescence, 1 h; 290,000 tested, 0.37% active; Potency, µM (doses to about 57.5 µM), actives largely listed as inhibitors
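ATP generated from ADP (0.1 mM) and PEP (0.5 mM) by 0.1 nM LmPK over 1 h at room temperature (pH 7.2 imidazole buffer) was detected by coupled luciferase luminescence. Values were normalized to uninhibited and no-enzyme wells.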
NS1 function inh: qHTS Assay for Inhibitors of Influenza NS1 Protein Function; Potency, µM (top dose mostly 46.1 µM); 270,000 tested, 0.4% active; AID 2326, 2010; calls by dose curve; note: actives are rising curves; nearly all actives have a fitted effect of over 50% in size
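In this qHTS, NS1 from influenza A is expressed in budding yeast, where it slows growth. Cells are switched from glucose to 2% galactose medium (pH 6.0, -URA), treated with compound, and growth recovery is read at OD600.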
Sm TGR block: qHTS Assay for the Inhibitors of Schistosoma Mansoni Peroxiredoxins | Schistosoma mansoni thioredoxin glutathione reductase (TGR), Q962Y6 | purified TGR, DTNB reduction, TNB absorbance 405 nm | Potency, µM (top dose mostly 114 µM), usual class: inhibitors | 360,000 tested, 3% active | AID 485364, 2010; note: nearly all actives have a fitted effect of over 60% in size
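Kinetic colorimetric format: TGR-catalysed, NADPH-driven DTNB reduction monitored via TNB absorbance. Enzyme dispensed at 20 nM; compound exposure 15 min at room temperature before reaction start.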
FBPA Giardia inh: qHTS Assay for Inhibitors of Fructose-1,6-bisphosphate Aldolase from Giardia Lamblia; Potency, µM (top dose mostly 59.6 µM), hits mostly inhibitors; 290,000 tested, 0.71% active; A8B2U2; purified Giardia FBPA; note: nearly all actives have a fitted effect of over 55% in size
Target sequence (A8B2U2 whole entry, looked up): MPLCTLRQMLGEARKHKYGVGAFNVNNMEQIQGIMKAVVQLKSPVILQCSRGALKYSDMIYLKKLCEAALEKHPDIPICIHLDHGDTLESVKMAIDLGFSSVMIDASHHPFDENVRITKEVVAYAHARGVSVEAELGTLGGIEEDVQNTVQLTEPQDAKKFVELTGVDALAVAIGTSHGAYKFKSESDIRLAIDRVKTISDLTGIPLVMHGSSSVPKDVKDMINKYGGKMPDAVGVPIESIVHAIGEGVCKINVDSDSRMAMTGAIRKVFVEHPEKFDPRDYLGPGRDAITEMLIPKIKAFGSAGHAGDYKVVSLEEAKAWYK
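40 nM FBPA preincubated 10 min at RT with compound (up to 57.5 uM final), then substrate plus GAPDH/TPI/NAD/arsenate coupling and diaphorase/resazurin added. Fluorescence read after 20 min at RT, 525/598 nm.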
Numbers stand for hits; - = inactive; ? = inconclusive; . = no result shown; [ ] = another dose, or the depositor's remark. Hits are enriched below; roughly 3.5% of the tested compounds scored in any of these assays. Unless noted, calls come from the whole dose curve; as a rule, active = well fitted curve in the direction sought with a large enough effect; inconclusive = small, poorly fitted or top-dose-only effect, or another doubt; inactive = no such curve, though single readings can be large; an effect the other way counts as inactive or inconclusive.

SMILES | RE007 growth inh | TbPYK inhibitor | LmPK inhibitor | NS1 function inh | Sm TGR block | FBPA Giardia inh
COc1cc(/C=N/NC(=O)CNC(=O)/C=C/c2ccco2)cc(OC)c1OC | - | - | - | - | 50µM | -
NNC(=O)CCCNc1ncc(C(F)(F)F)cc1Cl | - | - | - | . | - | -
COc1ccc(-c2ccc(CCC(=O)O)n2-c2cc(Cl)ccc2O)cc1 | . | - | . | . | ? | .
O=c1c(Cl)c(NCCCO)cnn1-c1nc2ccccc2[nH]1 | ? | ? | 14µM | - | 8.9µM | -
Cc1ccnc(SCC(=O)N2CCc3ccccc3C2)n1 | - | - | - | - | 32µM | -
CC1CN(C(=O)/C=C/c2ccccc2[N+](=O)[O-])CC(C)O1 (stereo not drawn) | - | - | - | - | . | -
CC(=O)N1c2ccc(S(=O)(=O)NCC3CCC(C(=O)Nc4cccc(F)c4)CC3)cc2CC1C (stereo not drawn) | . | - | . | . | - | .
C/C(=N/Nc1nc(-c2ccccc2)cc(-c2ccccc2)n1)c1ccc(N)cc1 | . | . | - | 7.9µM | - | -
COC(=O)c1ccccc1NC(=O)/C=C/C(=O)O | . | - | - | - | - | -
COc1ccc(Cl)cc1NC(=S)Nc1cccc(C)c1 | - | - | - | - | - | -
COc1cccc(C(=O)NC(=S)Nc2ccc(N(C)C)cc2)c1 | - | - | - | - | 16µM | -
O=C1CC(N2CCN(c3ccc(F)cc3)CC2)C(=O)N1c1ccc(F)cc1 (stereo not drawn) | - | - | - | - | - | -
COc1ccc(N2C(=O)CC(N3CCCC4CCCCC43)C2=O)cc1 (stereo not drawn) | 7.1µM | - | - | - | 11µM | -
O=C(O)CCc1ccc(-c2ccccc2)n1NC(=O)c1cccs1 | - | - | - | - | 50µM | -
COCC1CCN(Cc2c(C(=O)N3CCc4ccccc4C3)nc3ccc(Cl)cn23)C1 (stereo not drawn) | - | - | - | - | 20µM | .
Cc1occc1C(=O)N/N=C/c1ccccc1[N+](=O)[O-] | - | - | 14µM | - | - | -
O=C(c1ccc2nc(-c3ccco3)c(-c3ccco3)nc2c1)N1CCN(c2ncccn2)CC1 | - | - | - | - | 10µM | .
CCOC(=O)c1c(C)oc2nc(C)nc(N3CCN(c4cccc(C(F)(F)F)c4)CC3)c12 | . | - | . | . | - | .
CCCCCCOc1ccc(/C(C)=N/NC2=NCCN2)cc1 | 35µM | - | - | - | - | ?
CC1CCCCN1C(=O)c1ccc(C(=O)Nc2ccc(F)cc2)cc1 (stereo not drawn) | - | - | . | . | - | .
COc1ccc(-c2noc(Cn3c(=O)c4ccccc4n(CC(=O)Nc4cccc(OC)c4)c3=O)n2)cc1 | . | - | . | . | - | .
CCN(CC)Cc1c(NC(=O)c2ccccc2)sc(C)c1C | - | - | - | . | 8.91µM | -
CC(C)c1ccc(N2CCN(C(=O)c3ccccc3NC(=O)/C=C\C(=O)O)CC2)cc1 | - | - | - | - | 40µM | -
CN(C)/C=C1/C(=O)NC(=O)N(CCNc2ncc(C(F)(F)F)cc2Cl)C1=O | - | - | - | - | 11.2µM | -
CCOC(=O)c1cnc(-n2[nH]c(C)cc2=O)[nH]c1=O | - | - | - | . | - | ?
COc1cc(CN2CCN(Cc3ccc(SC)cc3)CC2)cc(OC)c1O | - | - | - | - | 10µM | ?
COc1ccc(CNC(=O)CS(=O)(=O)Cc2nc(-c3cccc(OC)c3)oc2C)cc1 | - | - | - | - | - | -
C=CCNC(=S)Nc1ccc(C)cc1[N+](=O)[O-] | - | - | - | - | 40µM | -
